M1 antag – antagonists of rat M1 muscarinic receptor | actives 3.4% (n = 64,000) | B-score at 10 µM | Muscarinic acetylcholine receptor M1 (Rattus norvegicus), P08482 | CHO-M1 cells, Fluo-4 calcium, ACh EC80 antagonist mode; active compounds read low;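 active = calcium fluorescence response, raw or row-and-column corrected B-score, differing from the plate sample mean either way at a set confidence level, mostly lower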
Target sequence (P08482 whole entry, looked up): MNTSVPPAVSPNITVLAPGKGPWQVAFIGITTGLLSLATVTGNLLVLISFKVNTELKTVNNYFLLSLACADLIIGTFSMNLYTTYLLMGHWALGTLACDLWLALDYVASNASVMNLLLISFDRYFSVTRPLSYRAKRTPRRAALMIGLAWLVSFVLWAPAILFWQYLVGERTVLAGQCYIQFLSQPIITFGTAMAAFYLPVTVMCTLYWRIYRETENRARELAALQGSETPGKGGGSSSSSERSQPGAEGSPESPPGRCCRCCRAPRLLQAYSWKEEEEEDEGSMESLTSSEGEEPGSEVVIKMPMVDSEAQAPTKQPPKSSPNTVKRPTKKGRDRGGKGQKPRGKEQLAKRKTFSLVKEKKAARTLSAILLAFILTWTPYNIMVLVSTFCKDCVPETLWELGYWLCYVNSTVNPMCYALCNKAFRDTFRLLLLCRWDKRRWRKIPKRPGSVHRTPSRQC
M1 agonist – M1 muscarinic receptor agonists, primary screen, CHO-M1 cells, Fluo-4 calcium, agonist mode; Fluo-4 calcium fluorescence; active compounds read high; AID 626, 2007; B-score at 10 µM; actives 3% (n = 64,000);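 active = fluorescence rise, raw or as B-score row- and column-corrected plate score, outside the 99.7% band of its plate's samples, either direction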
Abs 340nm – compound light absorbance at 340 nm, profiling panel, artefact control, biochemical, MLSMR library, data from PS, PMK, MK assays; AID 708, 2007; compound absorbance at 340 nm, fold over control; fold change at 10 µM; 65,000 tested, under 10 active;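 active = at 10 µM dose, initial 340 nm absorbance at least 2 fold that of control wells; inactive = change under 2 fold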;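 note: initial absorbance extrapolated from kinetic A340 decline of NADH oxidation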
Fluor 339 460 – intrinsic fluorescence of library compounds, ex339/em460 – biochemical, MLSMR library, data from DPM-DC assay, artefact control, profiling panel; actives 5.5% (n = 65,000); AID 709, 2007; compound autofluorescence, ex339/em460 nm, NADH buffer; active compounds read high; 1 = no-compound wells, NADH background; fluorescence fold increase at 10 µM;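 active = at 10 µM, mean starting fluorescence two-fold or more over control wells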;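 note: signal is the first read of a kinetic run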
WNV protease inh – inhibitors of WNV NS2B-NS3 protease, primary screen, biochemical, fluorogenic substrate | fluorogenic substrate Ex360/Em465; active compounds read low | actives 0.18% (n = 65,000) | z-score (concentration not given with the values) | Genome polyprotein (West Nile virus), P06935; in the data active = z-score below about -3
BAP1 inh – inhibitors of BAP1 deubiquitinase, primary screen, biochemical, Ub-AMC fluorescence, kinetic; Ubiquitin carboxyl-terminal hydrolase BAP1 (Homo sapiens), Q92560; recombinant BAP1, Ub-AMC hydrolysis fluorescence kinetic; active compounds read low; calls only at 20 µM; actives 0.48% (n = 72,000);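 active = activity remaining at or below 50% of control, provided the compound also passes the data quality filters; inactive = the rest, including low values that fail the filters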;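 note: 100% = DMSO wells rate and 0% = substrate alone blank rate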
M1 antag conf – rat M1 muscarinic receptor antagonists, confirmation, CHO cells, Fluo-4 calcium, duplicate; shares compounds with M1 antag; ACh EC80 antagonism; active compounds read low; calcium response (max-min fluorescence) at 10 µM; actives 43% (n = 1,700); AID 677, 2007;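 active = calcium response below the same-plate mean of wells given acetylcholine alone at its 80%-effect dose, minus 3 SD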;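 note: raw fluorescence intensity difference in arbitrary instrument units and not normalized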
mGluR4 antag – human mGluR4 response to M1 antagonist hits, M1 allosteric modulator project, cell-based, antagonist mode, secondary assay 1; shares compounds with M1 antag; CHO-mGluR4 calcium flux, Fluo-4 fluorescence, glutamate EC80; active compounds read low; fluorescence response (max-min) at 10 µM; actives 0.9% (n = 1,700); AID 678, 2007;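 active = fluorescence response below the plate's average for near-maximal glutamate wells, less 3 SD of those wells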;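 note: raw unnormalized fluorescence span taken in the window right after glutamate addition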
* marks the source's active call; other numbers are inactive results; i = inactive; · = not tested or not shown. An excerpt weighted towards active compounds, which were near 9.7% of everything screened.

SMILES	M1 antag	M1 agonist	Abs 340nm	Fluor 339 460	WNV protease inh	BAP1 inh	M1 antag conf	mGluR4 antag
CC1(C)Cc2c(sc3nc(SCC(=O)NCc4ccco4)n(-c4ccccc4)c(=O)c23)CS1	0.34	0.92	1	1.1	-1.3	i	·	·
ClCCCN1c2ccccc2Sc2ccc(Cl)cc21	·	·	·	·	·	i	·	·
Cc1c(NC(=O)Cc2ccccc2)cccc1-c1nc2ncccc2o1	·	·	·	·	·	i	·	·
COc1ccc(Cl)cc1N(CC(=O)Nc1ccc2c(c1)OCO2)S(C)(=O)=O	0.17	-2	1	1.1	-0.15	i	·	·
Cc1nnc(SCC(=O)N2CCC(Cc3ccccc3)CC2)n(N)c1=O	-3*	-0.11	1	1.1	-0.52	i	559	231
COC(=O)c1[nH]c2ccccc2c1NC(=O)CN1CCCCCC1	-0.55	-0.61	1	1.3	0.15	i	·	·
Oc1ccc(Br)cc1C=Nc1nc(-c2cccc3ccccc23)cs1	·	·	·	·	·	i	·	·
Cc1ccc(-n2ncc3c(NCC4CCCO4)ncnc32)c(C)c1 (stereo not given)	-3.6*	0	1.1	1.1	-1.3	i	504	167
Cc1ccc2cc3c(nc2c1)N(Cc1ccco1)CC3	-1.3*	-0.67	1.1	3.8*	-0.97	i	319*	194
CC(=O)Nc1nc2ccc(N)cc2s1	·	·	·	·	·	i	·	·
CN(C)S(=O)(=O)N(Cc1ccc(Br)cc1)c1ccccc1	-2.2*	0	1	1.1	-0.16	i	506	240
Cc1cccc(NC(=O)C2CCN(S(=O)(=O)c3cccs3)CC2)n1	-2.9*	-2	1	1.1	0.37	i	637	270
CCOC(=O)CCSCC(=O)Nc1nnc(C)s1	-2.4*	-0.25	1	1.1	0.29	i	603	241
c1c2c(cc3sc(N4CCCCC4)nc13)OCO2	0.38	2	1	1.1	-1.2	i	·	·
CS(=O)(=O)Nc1ccccc1C(=O)Nc1cccc(Cl)c1	-2.5*	1.6	1	1.9	-0.76	i	627	187
CCc1ccc(CNc2ccc3c(c2)ncn3C)cc1	-2.7*	-0.29	1	1.6	-0.87	i	627	248
CCCc1cc(=O)[nH]c(SCC(=O)c2cc(C)n(CCOC)c2C)n1	-3.6*	0.082	1.1	1	0.7	i	537	198
Cc1ccc(Cn2c(SCCN3CCCCC3)nc3c2c(=O)n(C)c(=O)n3C)cc1	-3.9*	-2	0.99	1.1	-0.76	i	267*	247
Cn1c(=O)c2c(nc(SCCN3CCCCC3)n2Cc2ccccc2)n(C)c1=O	-4.7*	-1.1	1.1	1.1	0.06	i	246*	247
Cn1c(SCCN2CCCCC2)nnc1-c1ccccc1Br	-2*	1	1	1.1	0.61	i	561*	249
COc1cccc2cc(C(=O)NCC3CCCO3)c(=O)oc12 (stereo not given)	1.2	0.46	1.1	1.4	0.0034	i	·	·
CCn1cc(C2=NC(C(C)C)CO2)c2ccccc21 (stereo not given)	-6.5*	-0.76	1	1	-0.3	i	412*	270
O=C(NCCC1=CCCCC1)C(Cc1ccc([N+](=O)[O-])cc1)N1C(=O)c2ccccc2C1=O (stereo not given)	·	·	·	·	·	i	·	·
CCN(C(=O)CN1C(=O)c2ccccc2C1=O)c1ccccc1C	·	·	·	·	·	i	·	·
Cc1ccc(Cn2nnc3c(=O)n(CC(=O)N4CCN(c5ccccc5)CC4)cnc32)cc1	-4.7*	-2.5	0.97	1.1	1.2	i	656	205
SMILES	M1 antag	M1 agonist	Abs 340nm	Fluor 339 460	WNV protease inh	BAP1 inh	M1 antag conf	mGluR4 antag
Cc1ccc(C2C(C(=O)c3cc4ccccc4o3)=C(O)C(=O)N2CCN2CCOCC2)o1 (stereo not given)	-6.8*	-0.54	1.1	1.1	-0.95	i	665	241
O=C(NCCN1CCCC1)c1ccc2c(=O)n(CCc3ccccc3)c(=O)[nH]c2c1	-0.16	-1.3	1.1	1.6	2.8	·	·	·
CN(C)CCCOC(=O)C1c2ccccc2Oc2ccccc21	-12*	-1.1	1	1.1	-0.01	i	22*	243
Cc1nc2sccn2c(=O)c1CCN1CCC(=C(c2ccccc2)c2ccc(F)cc2)CC1	-10*	0.65	0.99	1.1	-0.12	i	138*	209
COc1c(C)cc(Br)cc1C(=O)Nc1ccc(N2CCN(S(C)(=O)=O)CC2)cc1	-1.9*	0.34	1.1	1.3	0.27	i	533	210
COc1ccc(NC(=O)c2ccc(Cl)c(S(=O)(=O)N3CCc4ccccc4C3)c2)cn1	-1.5*	0.24	1	1.1	-0.55	i	681	210
CCC(O)CNc1nc(SC)nc2sc3c(c12)CCN(C)C3 (stereo not given)	-4.3*	0.0092	1	2.2*	0.24	·	154*	197
CCOc1cc(C#N)c(NC(=O)c2ccco2)cc1OCC	-11*	0.73	1	1.1	-0.63	i	623	185
Cc1cc(C(=O)CSc2nncs2)c(C)n1-c1c(C)n(C)n(-c2ccccc2)c1=O	-9.1*	-2.4	1.1	1	0.21	i	215*	195
CCOC(=O)Cn1c(=N)n(CCOc2cccc(C)c2)c2ccccc21	-0.8*	-1.5	0.99	1	0.03	i	603	229
CCN1CCN(C(c2cccs2)C(C)NC(=O)c2ccco2)CC1 (stereo not given)	-2.2	-0.031	1	1.1	-1.2	i	·	·
CCCCc1ccc(NS(=O)(=O)N(C)C)cc1	·	·	1	1.1	-1.6	i	·	·
CCC(=O)N1CCNC(=O)C1CC(=O)Nc1ccc(C)c(Cl)c1 (stereo not given)	-0.28	0.62	1	1	0.43	i	·	·
O=C(Nc1ccccn1)C1CCN(S(=O)(=O)c2cccs2)CC1	-0.46	-1.6	1	1.1	0.66	i	·	·
O=C(c1ccc(C(=O)N2CCC(c3ccccc3)CC2)s1)N1CCC(c2ccccc2)CC1	·	·	·	·	·	i	·	·
COc1cc(NC(=O)c2cccs2)ccc1NC(=O)c1ccco1	-2.8*	1.7	1.1	1.1	0.17	·	628	272
COC(=O)c1sccc1NC(=O)c1ccc2c(c1)OCO2	-0.4	-0.61	1.1	1.1	0.73	·	·	·
